The source of these data is PubChem BioAssay (NCATS).

The target of experiment [1] is Hexokinase-4 (Homo sapiens) + Glucokinase regulatory protein (Homo sapiens) (UniProt P35557+Q14397). The experiment in a line: qHTS assay for inhibitors of recombinant human GCK-GKRP interaction: HTRF assay (AID 743207).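 Further: 0% = DMSO with GCK present and -100% = DMSO wells lacking GCK.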 The method, boiled down:
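Steps: dispense GCK–GKRP complex (5 nM each, GST- and FLAG-tagged) with 2 uM S6P; pin in compounds; add XL665/Eu-cryptate-labelled antibodies; incubate 60 min at room temperature; read time-resolved FRET at 665 and 615 nm.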
On the technique in general: qHTS replaces the single test concentration by a dilution series.

A short description of experiment [2]: qHTS Assay for Identifying Gametocytocidal Compounds (AID 743244).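 Further: on the % scale 0 is the no-effect control and ±100 the full control effect; actives lower the fluorescent signal which means gametocytes are killed.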 As to conditions: P. falciparum 3D7 stage III-V gametocytes, alamarBlue, 72 h; max response: stronger effect = lower value. The method, boiled down: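 In this qHTS viability screen, late-stage 3D7 gametocytes are incubated with compound for 72 h, then with alamarBlue for 24 h; reduced resorufin fluorescence marks killing.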

Experiment [3] in a line: qHTS assay for cell viability of HEK293 cells (AID 743288). Further: on the % scale 0 is the no-effect control and ±100 the full control effect; nearly all actives have a fitted effect of over 50% in size. As to conditions: ATP luminescence (CellTiter-Glo), 18 h; max response: stronger effect = lower value. The gist of the method: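 The Tox21 protocol used parental HEK293 cells treated for 18 h at 37 C with compounds delivered by pintool; ATP-coupled luminescence after 30 min at room temperature gave viability.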
Experiment [4] in a line: qHTS assay for cell viability of the p53RE-bla HCT-116 cell line (AID 743292). Further: on the % scale 0 is the no-effect control and ±100 the full control effect; nearly all actives have a fitted effect of over 55% in size. The method, boiled down:
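CellSensor p53RE-bla HCT-116 cells (4,000/well) pre-incubated 5 h at 37 C, then exposed to compounds in DMSO for 16 h at 37 C. Viability read as ATP content by CellTiter-Glo luminescence after 30 min at room temperature.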

A short description of experiment [5]: qHTS profiling of the MIPE4 collection as inhibitors of Plasmodium falciparum (3D7) proliferation (AID 743344; call rule not given here). Conditions: P. falciparum 3D7 in erythrocytes, SYBR Green DNA fluorescence, 72 h; at 28.5 µM (top of the series) unless noted. The gist of the method: (§1)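 Erythrocytes infected with P. falciparum (0.3% parasitemia, 2.5% hematocrit) incubated with compounds 72 h at 37 C, 5% CO2. Lysis with saponin/Triton buffer containing SYBR Green I, overnight at room temperature in the dark; DNA fluorescence (485/535 nm) normalised to 0.29 uM artemisinin and DMSO.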

The nature of experiment [6]: qHTS profiling of the MIPE4 collection as inhibitors of Plasmodium falciparum (DD2) proliferation (AID 743345; call rule not given here). Conditions: P. falciparum Dd2 in erythrocytes, SYBR Green DNA, 72 h; at 28.5 µM (top of the series) unless noted. The gist of the method:
as §1

Experiment [7] in a line: qHTS profiling of the MIPE4 collection as inhibitors of Plasmodium falciparum (DD2) proliferation (Rep 2) (AID 743346; call rule not given here). As to conditions: P. falciparum Dd2 in erythrocytes, SYBR Green DNA, 72 h; at 28.5 µM (top of the series) unless noted. The method, boiled down:
as §1

Experiment [8] is described as follows: High-throughput drug toxicity screening in the BPDCN cell line Gen2.2 (AID 1224824; call rule not given here;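 further: cells exposed to compounds for 48 h before reading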). As to conditions: Gen2.2 BPDCN cells; at 45.8 µM (top of the series) unless noted. The gist of the method: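 Gen2.2, 500 cells/well, phenol red-free RPMI/10% FBS/Pen-Strep; 48 h cpd, 37 °C/5% CO2; CTG lum, 15 min RT. Norm: DMSO = 100%, bortezomib 9.2 uM final = 0%.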
A short description of experiment [9]: High-throughput drug toxicity screening in the BPDCN cell line Cal-1 (AID 1224825; call rule not given here). As to conditions: Cal-1 BPDCN cell viability, qHTS; at 45.8 µM (top of the series) unless noted. The gist of the method:
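500 Cal-1 cells/well, RPMI + glutamine + 10% FBS (phenol red-free); cpd added by pin tool; 48 h, 37C, 5% CO2; CTG 15 min RT, lumi read. Normalised: DMSO 100%, bortezomib 9.2 uM 0%.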

Experiment [10] in a line: qHTS assay for measurement of the activity of small molecule inhibitors on Zika virus induced Caspase-3 activity in human iPSC derived neural progenitor cells (hNPCs) (AID 1224857). Further: % of control where 0% means no effect; nearly all actives have a fitted effect of over 65% in size. The method, boiled down: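 In medium with heparin 2 ug/ml and cyclopamine 2 uM, hNPCs (350 cells/well) received compound for one hour and then Zika virus at 2 FFU/cell; caspase activity was measured by Caspase-Glo 3/7 luminescence 6 h post-infection.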

Experiment [11] can be described thus: qHTS assay for measurement of the activity of small molecule inhibitors on Zika virus induced Caspase-3 activity in human astrocytoma cells (AID 1224859).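 Further: plate controls were ZIKV-infected untreated cells for no effect and uninfected cells for full effect.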 The gist of the method:
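A cell-based luminescent caspase-3/7 assay used SNB-19 cells infected with ZIKV (2 FFU/cell) for 6 h following 1 h compound pretreatment.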

Experiment [12] is described as follows: qHTS Screen of the MIPE 4.0 Collection Against Ewings Sarcoma (RDES) (AID 1259252). Further: nearly all actives have a fitted effect of over 35% in size. Further: potency means the concentration at half of the fitted maximal effect. The method, boiled down: (§2)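 CellTiter-Glo luminescence after 48 h compound exposure (titration) gave viability; percent activity used DMSO-treated cells as no inhibition and medium-only wells as full inhibition. Cells grown in RPMI/5% FBS, dosed 4 h post-seeding.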
A short description of experiment [13]: qHTS Screen of the MIPE 4.0 Collection Against Ewings Sarcoma (TC71) (AID 1259253). Further: nearly all actives have a fitted effect of over 40% in size. Further: potency means the concentration at half of the fitted maximal effect. The gist of the method: as §2
Experiment [14] in a line: qHTS Screen of the MIPE 4.0 Collection Against Ewings Sarcoma (EW8) (AID 1259255).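 Further: 100% = DMSO-treated cells and 0% = medium-only wells without cells; nearly all actives have a fitted effect of over 35% in size.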 The method, boiled down:
as §2

Experiment [15] is described as follows: qHTS profiling for inhibitors of Plasmodium falciparum (3D7) proliferation (AID 743322; call rule not given here;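 further: infected erythrocytes exposed to compound for 72 h before lysis; 100% = DMSO vehicle wells and 0% = 0.29 µM artemisinin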). As to conditions: P. falciparum 3D7 proliferation; at 28.7 µM (top of the series) unless noted. The gist of the method: as §1
A short description of experiment [16]: qHTS profiling for inhibitors of Plasmodium falciparum (DD2) proliferation (AID 743323; call rule not given here). Conditions: lower = more inhibition; at 28.7 µM (top of the series) unless noted. The gist of the method: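 Parasite proliferation measured via DNA-dye fluorescence, as uninfected erythrocytes lack DNA. Cultures at 0.3% parasitemia and 2.5% hematocrit incubated 72 h with compound; signal scaled between vehicle and 0.29 uM artemisinin wells.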

Experiment [17] is described as follows: Cell Proliferation Assay Versus the ED40515 IL2 Dependent ATL cell lines (AID 1053195; calls by dose curve). As to conditions: ED40515 IL2-dependent ATL cells. The gist of the method:
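IL2-dependent ED40515 ATL cells grown with IL2, 1000 cells/well in phenol red-free RPMI + 5% FBS, exposed 48 hours at 37C. Viability by CellTiter-Glo luminescence after 15 min at RT; 9.2 uM bortezomib as control.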

The nature of experiment [18]: qHTS profiling for inhibitors of Plasmodium falciparum (HB3) proliferation (AID 743324).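 Further: 100% = DMSO vehicle wells and 0% = artemisinin-treated control wells.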 As to conditions: Plasmodium falciparum HB3 blood-stage proliferation; at 28.7 µM (top of the series) unless noted. The gist of the method: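 P. falciparum HB3 grown in erythrocytes (0.3% parasitemia, 2.5% hematocrit final) with compound for 72 h at 37 C, 5% CO2. Parasite DNA detected by SYBR Green after saponin/triton lysis overnight; normalized to 0.29 uM artemisinin and DMSO.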

Experiment [19] in a line: qHTS profiling of the MIPE4 collection as inhibitors of Plasmodium falciparum (HB3) proliferation (AID 743347; call rule not given here;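 further: plate controls were DMSO vehicle wells for no effect and artemisinin wells for full effect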). As to conditions: P. falciparum HB3 in erythrocytes, SYBR Green DNA, 72 h; at 28.5 µM (top of the series) unless noted. The method, boiled down: as §1
Experiment [20] is described as follows: Cell Proliferation Assay Versus the ED40515 IL2 Independent ATL cell lines (AID 1053194; calls by dose curve). As to conditions: ED40515 IL2-independent ATL cells. The method, boiled down: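 Log-phase ED40515 cells grown without IL-2, 1000 cells/well in phenol red-free RPMI with 5% FBS, exposed to drugs 48 h at 37C. Viability read as CellTiter-Glo luminescence after 15 min at RT; DMSO and 9.2 uM bortezomib as controls.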

Several values for one entry are separate records, joined by “and”; a condition that tells them apart may be missing. Identical values can stand only once. Results filed as inconclusive are left out. Activity calls are given as the source filed them. Unless noted, the call rests on the fitted dose curve; in most records, active means well fitted curve in the direction sought with a large enough effect; inconclusive means small, poorly fitted or top-dose-only effect, or another doubt; inactive means no such curve, though single readings can be large; an effect the other way counts as inactive or inconclusive.

Hexokinase-4 (Homo sapiens) + Glucokinase regulatory protein (Homo sapiens), sequence (P35557 whole entry, looked up): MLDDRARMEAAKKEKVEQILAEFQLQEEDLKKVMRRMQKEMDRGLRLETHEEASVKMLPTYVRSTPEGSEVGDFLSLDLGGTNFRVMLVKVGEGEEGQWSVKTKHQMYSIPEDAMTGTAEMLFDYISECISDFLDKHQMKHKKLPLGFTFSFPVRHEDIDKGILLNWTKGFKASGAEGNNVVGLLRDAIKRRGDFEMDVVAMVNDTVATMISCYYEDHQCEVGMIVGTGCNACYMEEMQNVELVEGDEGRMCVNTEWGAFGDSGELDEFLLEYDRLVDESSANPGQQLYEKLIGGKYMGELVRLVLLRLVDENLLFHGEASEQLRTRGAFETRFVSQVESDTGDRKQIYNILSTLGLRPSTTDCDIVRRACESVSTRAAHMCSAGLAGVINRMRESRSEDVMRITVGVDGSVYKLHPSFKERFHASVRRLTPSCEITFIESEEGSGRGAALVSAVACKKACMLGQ
Hexokinase-4 (Homo sapiens) + Glucokinase regulatory protein (Homo sapiens), sequence (Q14397 whole entry, looked up): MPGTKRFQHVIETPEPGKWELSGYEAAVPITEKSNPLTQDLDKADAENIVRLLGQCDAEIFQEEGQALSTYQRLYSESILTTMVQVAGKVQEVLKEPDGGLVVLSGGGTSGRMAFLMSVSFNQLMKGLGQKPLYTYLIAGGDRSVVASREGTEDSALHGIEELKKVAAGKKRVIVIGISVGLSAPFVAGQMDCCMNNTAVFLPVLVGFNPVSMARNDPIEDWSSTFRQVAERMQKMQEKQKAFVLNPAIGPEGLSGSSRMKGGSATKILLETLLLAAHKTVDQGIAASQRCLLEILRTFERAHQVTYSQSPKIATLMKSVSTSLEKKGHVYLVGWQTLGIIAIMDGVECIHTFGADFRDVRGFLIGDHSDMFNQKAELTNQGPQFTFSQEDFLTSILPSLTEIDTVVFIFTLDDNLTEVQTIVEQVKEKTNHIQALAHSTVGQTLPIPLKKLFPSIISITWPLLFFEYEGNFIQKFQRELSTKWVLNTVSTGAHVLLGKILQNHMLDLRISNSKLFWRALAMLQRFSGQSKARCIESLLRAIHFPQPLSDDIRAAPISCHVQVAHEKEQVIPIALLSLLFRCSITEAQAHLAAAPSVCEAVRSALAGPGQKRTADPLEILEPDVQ

Turning to `NS(=O)(=O)c1cc2c(cc1Cl)NC=NS2(=O)=O`, the outcome in experiment [1] was inactive. Moreover, the max response in experiment [2] is -0.751% (inactive) and 21.2% (inactive); in experiment [3] it was -1.12% (inactive). Besides, the Potency entry in [4], in experiment [10], in experiment [11], in [12], in [13] and in experiment [14] was “inactive” each time. For the same molecule, the parasite growth, % of DMSO control in [5] turned out to be 88.5%. This molecule also gave a parasite growth remaining, % of DMSO control (lower = more inhibition) in [6] of 91.5%. For the same molecule, the parasite growth, % of control (lower = inhibition) in experiment [7] came out at 125%. Moreover, in [8], the cell viability, % of control (lower = more cytotoxic) came out at 71.6%. The viability (% of control) in [9] came to 26.7%.
On to `CCN(CC)CCCC(C)Nc1nc(C)cc(Nc2ccc3nc(C)cc(N)c3c2)n1` (stereo not drawn), for which the remaining parasite growth % (stronger effect = lower value) in experiment [15] amounted to 29.9%. Also, in experiment [16], the activity, percent of control turned out to be 17.1%. The parasite growth, % of DMSO control in [5] stood at 25%. The molecule also had a parasite growth remaining, % of DMSO control (lower = more inhibition) in experiment [6] of 21.1%. In [7], the parasite growth, % of control (lower = inhibition) came to 14.4%. Besides, in [17], the Potency is 18.7 µM (active). The cell viability, % of control (lower = more cytotoxic) in [8] worked out at 55.4%. Besides, the viability (% of control) in experiment [9] came to 74.8%. The Potency entry in [10], in experiment [11], in [12] and in experiment [13] was “inactive” in each case.
As to `COc1c(Cl)cc2c([nH]c3cnccc32)c1NC(=O)c1cccnc1C`, the max response in [2] is 20.9% (inactive). In addition, the remaining parasite growth % (stronger effect = lower value) in experiment [15] was determined as 107%. The activity, percent of control in experiment [16] was determined as 108%. Besides, in [18], the remaining proliferation (% of control), lower = more inhibition worked out at 86.1%. Also, the parasite growth, % of DMSO control in experiment [5] was 19.9%. In experiment [7], the parasite growth, % of control (lower = inhibition) stood at 25.5%. This molecule also showed a growth, % of control in experiment [19] of 4.33%. Moreover, the Potency in experiment [17] was 33.2 µM (active); in experiment [12], 0.59 µM (active). Further, in [8], the cell viability, % of control (lower = more cytotoxic) is 41.9%. In addition, the viability (% of control) in experiment [9] was determined as 77.1%. Moreover, the Potency entry in experiment [10] and in experiment [11] was “inactive” in each case.
As for `C/C(=C\C(=O)Nc1ccccc1C(=O)O)c1ccc2ccccc2c1`, the max response in experiment [2] was 90.9% (inactive). In addition, in experiment [15], the remaining parasite growth % (stronger effect = lower value) came out at 32.7%. Also, the activity, percent of control in experiment [16] came out at 101%. Also, the remaining proliferation (% of control), lower = more inhibition in experiment [18] was 114%. For the same molecule, in [20], the Potency is 8.33 µM (active).
For `Nc1nc2[nH]cc(CCc3ccc(C(=O)N[C@@H](CCC(=O)O)C(=O)O)cc3)c2c(=O)[nH]1`, the max response in [2] is 97.2% (inactive) and -5.73% (inactive). The remaining parasite growth % (stronger effect = lower value) in [15] was 14.6%. In [16], the activity, percent of control came out at 10.6%. Also, in [18], the remaining proliferation (% of control), lower = more inhibition turned out to be 4.66%. In addition, in experiment [5], the parasite growth, % of DMSO control is 55.6%. Further, in [6], the parasite growth remaining, % of DMSO control (lower = more inhibition) is 48.3%. Moreover, the parasite growth, % of control (lower = inhibition) in [7] was determined as 26.3%. The same molecule gave a growth, % of control in [19] of 139%. The Potency is 0.0296 µM (active) in experiment [17] and 0.264 µM (active) in experiment [13]. For the same molecule, in [8], the cell viability, % of control (lower = more cytotoxic) amounted to 115%. In experiment [9], the viability (% of control) came out at 37.4%. Also, the Potency result in experiment [10] and in [11] was “inactive” throughout.
